# Test results from PubChem BioAssay (Tox21).
# Unmarked numbers belong to inactive results. Records with an inconclusive call do not appear. Where a call stands in place of a potency, no number is given. Activity calls are given as the source filed them. Unless noted, calls come from the whole dose curve.
# Legend:
# [1] = Nuclear factor erythroid 2-related factor 2/antioxidant responsive element (Nrf2/ARE) small molecule agonists: qHTS cell viability counter screen in human keratinocytes (AID 1919968; active = well fitted curve in the direction sought with a large enough effect in the repeat runs; an effect the other way counts as inactive or inconclusive; note: nearly all actives have a fitted effect of over 55% in size; note: potency is the fitted concentration of half-maximal effect)
# Outline: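 Cytotoxicity was multiplexed with the Nrf2/ARE luciferase assay in the same wells. Stably transfected HaCaT keratinocytes were treated with test compounds for 23 h at 37 C. Cell viability was then measured by CellTiter-Fluor fluorescence.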
# [2] = target: Gonadotropin-releasing hormone receptor (Homo sapiens) (UniProt P30968); assay: Human gonadotropin-releasing hormone receptor (GnRHR) small molecule agonists, calcium flux assay in GnRHR-HEK293 cells (AID 1920063); note: nearly all actives have a fitted effect of over 35% in size; note: potency is the fitted concentration of half-maximal effect
# Sequence of Gonadotropin-releasing hormone receptor (Homo sapiens) (P30968 whole entry, looked up): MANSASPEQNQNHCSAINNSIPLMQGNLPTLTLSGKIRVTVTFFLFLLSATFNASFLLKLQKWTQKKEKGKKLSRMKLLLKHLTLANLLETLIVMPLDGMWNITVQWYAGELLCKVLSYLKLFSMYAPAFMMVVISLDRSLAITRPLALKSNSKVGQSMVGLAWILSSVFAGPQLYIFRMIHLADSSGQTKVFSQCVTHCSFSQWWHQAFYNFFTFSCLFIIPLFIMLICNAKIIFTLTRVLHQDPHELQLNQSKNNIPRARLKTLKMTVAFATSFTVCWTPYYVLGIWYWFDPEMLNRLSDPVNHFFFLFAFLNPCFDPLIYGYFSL
# Outline: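 Agonist activity was measured as intracellular calcium flux in HEK293 cells engineered to stably express human GnRHR. After dye loading for 1 hour at 37 C, compounds in DMSO were added and fluorescence was followed for 3 minutes.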
# [3] = target: KiSS-1 receptor (Homo sapiens) (UniProt Q969F8); assay: Human kisspeptin (KISS1R) small molecule agonists, calcium flux assay in KISS1R-HEK293 cells (AID 1920064; active = well fitted curve in the direction sought with a large enough effect in the repeat runs; an effect the other way counts as inactive or inconclusive)
# Sequence of KiSS-1 receptor (Homo sapiens) (Q969F8 whole entry, looked up): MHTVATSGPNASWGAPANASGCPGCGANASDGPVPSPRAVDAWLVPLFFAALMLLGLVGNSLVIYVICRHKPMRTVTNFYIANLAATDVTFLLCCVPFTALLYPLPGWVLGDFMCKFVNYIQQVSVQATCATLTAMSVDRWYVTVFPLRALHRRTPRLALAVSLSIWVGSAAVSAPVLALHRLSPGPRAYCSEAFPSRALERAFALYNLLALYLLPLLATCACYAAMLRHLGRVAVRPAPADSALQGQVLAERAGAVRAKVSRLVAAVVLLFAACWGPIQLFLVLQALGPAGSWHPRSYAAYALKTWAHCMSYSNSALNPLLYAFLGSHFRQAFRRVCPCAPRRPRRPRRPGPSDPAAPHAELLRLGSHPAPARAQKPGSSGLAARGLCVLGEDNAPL
# Outline: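 Agonist activity is monitored as intracellular calcium rise in engineered HEK293 cells carrying human KISS1R. Cells are dye-loaded for 1 h at 37 C before compound addition, and fluorescence is recorded for 3 min.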
# [4] = G protein-coupled receptor (GPCR) small molecule agonists, calcium flux assay: HEK293 wild type cell line counter screen (AID 1920065)
# Outline: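 Seed cells, incubate 18 h (37 C, 5% CO2); add calcium dye, 1 h at 37 C; pin-transfer compounds, ATP control or DMSO; read fluorescence 480/540 nm each second for 3 min.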
# [5] = p53 small molecule agonists, cell-based qHTS assay with rat liver microsomes (AID 1963578)
# Outline: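 Rat liver microsome activation: microsomes 0.5 mg/mL, NADPH 0.5 mg/mL final; p53RE-bla cells, 16 h 37 C; LiveBLAzer readout, 2 h RT dark.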
# [6] = p53 small molecule agonists, cell-based qHTS assay with human liver microsomes: qHTS cell viability counter screen (AID 1963579); note: nearly all actives have a fitted effect of over 45% in size
# Outline: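 Luminescent CellTiter-Glo read-out, 30 min at room temperature, gauged cytotoxicity in p53RE-bla cells exposed 16 h at 37 C to DMSO-dissolved compounds with metabolic activation by human liver microsomes and NADPH, each 0.5 mg/mL final.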
# [7] = p53 small molecule agonists, cell-based qHTS assay with rat liver microsomes: qHTS cell viability counter screen (AID 1963580); note: nearly all actives have a fitted effect of over 45% in size
# Outline: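 Rat liver microsome (0.5 mg/mL final) and NADPH (0.5 mg/mL final) co-incubation with compounds for 16 h at 37 C on HCT-116 p53RE-bla cells; cytotoxicity taken from intracellular ATP luminescence.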
# [8] = p53 small molecule agonists, cell-based qHTS assay (AID 1963582; active = well fitted activation curve with a large enough effect in the signal ratio in the repeat runs, not every such curve was filed as active; the % refers to the signal ratio)
# Outline: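 Cells carrying a p53-responsive bla reporter are treated with test compounds for 16 h at 37 C; beta-lactamase activity is then detected with LiveBLAzer B/G FRET substrate after 2 h at room temperature.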
# [9] = target: 5-hydroxytryptamine receptor 2A (Homo sapiens) (UniProt P28223); assay: 5-hydroxytryptamine receptor 2A (HTR2A) small molecule antagonists, cell-based qHTS assay (AID 1963586); note: nearly all actives have a fitted effect of over 45% in size
# Sequence of 5-hydroxytryptamine receptor 2A (Homo sapiens) (P28223 whole entry, looked up): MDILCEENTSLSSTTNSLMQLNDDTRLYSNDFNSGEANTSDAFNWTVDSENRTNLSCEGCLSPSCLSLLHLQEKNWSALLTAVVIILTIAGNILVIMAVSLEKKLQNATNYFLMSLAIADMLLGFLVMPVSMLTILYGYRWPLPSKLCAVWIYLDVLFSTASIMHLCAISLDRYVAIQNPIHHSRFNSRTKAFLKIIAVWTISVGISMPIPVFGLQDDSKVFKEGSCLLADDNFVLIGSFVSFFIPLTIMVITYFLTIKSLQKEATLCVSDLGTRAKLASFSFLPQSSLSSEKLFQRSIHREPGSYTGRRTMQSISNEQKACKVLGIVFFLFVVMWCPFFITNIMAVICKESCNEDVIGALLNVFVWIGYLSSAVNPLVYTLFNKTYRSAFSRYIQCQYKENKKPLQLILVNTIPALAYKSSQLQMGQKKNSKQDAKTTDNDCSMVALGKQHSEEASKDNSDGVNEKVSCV
# Outline: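 CHO cells stably expressing human HTR2A were plated for 18 h at 37 C, then loaded with calcium dye for 1 h. Compounds were preincubated 5 min at room temperature before DOI (4 nM solution) was added. Kinetic fluorescence was read for 3 min.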
# [10] = target: 5-hydroxytryptamine receptor 2A (Homo sapiens) (UniProt P28223); assay: 5-hydroxytryptamine receptor 2A (HTR2A) small molecule agonists, cell-based qHTS assay (AID 1963587); note: nearly all actives have a fitted effect of over 30% in size; note: potency is the fitted concentration of half-maximal effect
# Outline: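 Kinetic calcium-flux fluorescence (2 min, 1 sec intervals) after compound addition in agonist mode. HTR2A-CHO cells were cultured 18 h, then dye-loaded 1 h at 37 C.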
# [11] = target: Muscarinic acetylcholine receptor M1 (Homo sapiens) (UniProt P11229); assay: Cholinergic receptor muscarinic 1 (CHRM1) small molecule antagonists, cell-based qHTS assay (AID 1963588); note: nearly all actives have a fitted effect of over 40% in size; note: potency is the fitted concentration of half-maximal effect
# Sequence of Muscarinic acetylcholine receptor M1 (Homo sapiens) (P11229 whole entry, looked up): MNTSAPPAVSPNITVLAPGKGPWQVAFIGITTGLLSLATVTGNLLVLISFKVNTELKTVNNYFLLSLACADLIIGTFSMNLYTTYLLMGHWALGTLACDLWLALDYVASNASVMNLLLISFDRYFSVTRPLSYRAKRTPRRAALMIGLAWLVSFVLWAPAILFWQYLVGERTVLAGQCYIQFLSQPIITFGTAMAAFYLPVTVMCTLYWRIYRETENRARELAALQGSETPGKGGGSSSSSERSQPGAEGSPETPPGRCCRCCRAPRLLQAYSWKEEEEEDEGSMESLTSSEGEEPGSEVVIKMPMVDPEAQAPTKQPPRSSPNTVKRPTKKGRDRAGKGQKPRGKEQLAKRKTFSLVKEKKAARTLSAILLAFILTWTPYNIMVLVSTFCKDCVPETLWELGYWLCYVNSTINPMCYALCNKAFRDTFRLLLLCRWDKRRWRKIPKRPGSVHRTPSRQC
# Outline: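 Compounds were tested at 15 concentrations in three independent runs. Dye-loaded CHRM1-CHO cells were exposed 5 min at room temperature before stimulation by acetylcholine added at 50nM. Intracellular calcium was read kinetically on FDSS for 3 min.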
# [12] = target: Muscarinic acetylcholine receptor M1 (Homo sapiens) (UniProt P11229); assay: Cholinergic receptor muscarinic 1 (CHRM1) small molecule agonists, cell-based qHTS assay (AID 1963589); note: nearly all actives have a fitted effect of over 35% in size
# Outline: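 Cells were plated and incubated 18 h at 37 C/5% CO2, loaded with calcium dye for 1 h at 37 C, then treated with compounds in DMSO. Fluorescence was recorded kinetically at 1 sec intervals.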
# [13] = cAMP Responsive Elements (CRE) small molecule agonists, cell-based qHTS assay (AID 1963590)
# Outline: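 Cells carrying a CRE-driven beta-lactamase reporter (HEK 293T) are seeded, incubated overnight (18 h), and treated with test compounds for 3 h at 37 C; reporter activity is then detected with a FRET substrate after 2 h at room temperature.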
# [14] = target: Beta-2 adrenergic receptor (Homo sapiens) (UniProt P07550); assay: Adrenergic beta2 receptor (ADRB2) small molecule antagonists, cell-based qHTS assay (AID 1963592); note: series mostly up to about 92 µM; nearly all actives have a fitted effect of over 50% in size
# Sequence of Beta-2 adrenergic receptor (Homo sapiens) (P07550 whole entry, looked up): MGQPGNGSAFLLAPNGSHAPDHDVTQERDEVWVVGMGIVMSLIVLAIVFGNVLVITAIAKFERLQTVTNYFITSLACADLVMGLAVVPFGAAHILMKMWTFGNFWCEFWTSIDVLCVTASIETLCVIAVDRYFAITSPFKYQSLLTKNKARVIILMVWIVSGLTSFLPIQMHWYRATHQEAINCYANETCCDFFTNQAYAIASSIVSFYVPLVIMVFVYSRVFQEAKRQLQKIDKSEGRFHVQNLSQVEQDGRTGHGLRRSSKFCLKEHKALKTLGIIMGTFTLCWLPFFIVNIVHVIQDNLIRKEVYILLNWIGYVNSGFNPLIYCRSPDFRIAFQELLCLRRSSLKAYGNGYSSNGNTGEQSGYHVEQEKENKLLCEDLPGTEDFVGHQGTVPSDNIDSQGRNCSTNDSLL
# Outline: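 Assay format: CHO-ADRB2 cells, 18-20hr seeding at 37C/5% CO2, then compound plus 1nM isoproterenol agonist mix for 0.5hr RT. Homogeneous time-resolved fluorescence cAMP detection after 1hr, expressed as 665/615 nm ratio.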
# [15] = target: Beta-2 adrenergic receptor (Homo sapiens) (UniProt P07550); assay: Adrenergic beta2 receptor (ADRB2) small molecule agonists, cell-based qHTS assay (AID 1963593);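 note: CHO cells stably overexpressing human ADRB2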
# Outline: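 CHO cells stably over-expressing ADRB2 were plated overnight at 37C, then dosed with compounds plus a stimulation mix containing 100uM IBMX and 25uM Ro-20-1724 for 0.5hr at room temperature. cAMP was measured by HTRF competition, 1hr.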
# [16] = target: D(2) dopamine receptor (Homo sapiens) (UniProt P14416); assay: Dopamine D2 receptor (DRD2) small molecule agonists, cell-based qHTS assay (AID 1963594); note: nearly all actives have a fitted effect of over 35% in size
# Sequence of D(2) dopamine receptor (Homo sapiens) (P14416 whole entry, looked up): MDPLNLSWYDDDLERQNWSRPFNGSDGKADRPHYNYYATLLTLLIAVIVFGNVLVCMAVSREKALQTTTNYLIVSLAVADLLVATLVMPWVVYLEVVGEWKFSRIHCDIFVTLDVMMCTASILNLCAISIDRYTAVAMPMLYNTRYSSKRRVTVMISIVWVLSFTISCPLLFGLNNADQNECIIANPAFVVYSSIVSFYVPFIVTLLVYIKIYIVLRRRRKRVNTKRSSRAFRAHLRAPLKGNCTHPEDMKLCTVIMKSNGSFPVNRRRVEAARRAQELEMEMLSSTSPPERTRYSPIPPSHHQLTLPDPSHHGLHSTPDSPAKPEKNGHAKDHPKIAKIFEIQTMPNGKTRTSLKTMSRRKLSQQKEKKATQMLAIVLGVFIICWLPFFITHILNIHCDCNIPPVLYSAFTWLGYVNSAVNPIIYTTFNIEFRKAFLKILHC
# Outline: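 cAMP accumulation in DRD2-HEK293 cells measured by HTRF after 1 h detection; compounds added 10 min before NKH477 (200nM […]) forskolin-analogue stimulation, 30 min at room temperature, with Ro20-1724 present at 0.1 mM final.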
# [17] = p53 small molecule agonists, cell-based qHTS assay with human liver microsomes (AID 1963577);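 note: p53 response element beta-lactamase reporter cells with liver microsomes plus NADPH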
# Outline: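 p53RE-bla cells; 5 h settle, 37 C/5% CO2; cpd + HLM 0.5 mg/mL + NADPH 0.5 mg/mL (final); 16 h 37 C; LiveBLAzer 2 h RT dark; fluorescence readout.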
# [18] = p53 small molecule agonists, cell-based qHTS assay: qHTS cell viability counter screen (AID 1963581); note: nearly all actives have a fitted effect of over 45% in size
# Outline: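 Viability was counter-screened in parallel with the p53 agonist reporter by measuring intracellular ATP luminescence in the same HCT-116 p53RE-bla wells after 16 h compound treatment at 37 C.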
# [19] = target: D(2) dopamine receptor (Homo sapiens) (UniProt P14416); assay: Dopamine D2 receptor (DRD2) small molecule antagonists, cell-based qHTS assay (AID 1963595; active = well fitted inhibition curve with a large enough effect in the signal ratio in the repeat runs, with a control signal flat; the % refers to the signal ratio)
# Outline: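 HEK293 cells stably expressing DRD2, preincubated with 0.1 mM Ro20-1724 and compounds 10 min, were stimulated with 200 nM NKH477 plus 12 nM quinpirole for 30 min at room temperature; cAMP measured by HTRF (665/620 nm).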
# [20] = cAMP Responsive Elements (CRE) small molecule antagonists, cell-based qHTS assay (AID 1963591; active = well fitted inhibition curve with a large enough effect in the signal ratio in the repeat runs, not every such curve was filed as active; the % refers to the signal ratio)
# Outline: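 Cells (CRE-bla HEK 293T, DMEM with 10% dialyzed FBS and 25 mM HEPES) are seeded and incubated 18 h. Compounds are added with NKH477 agonist at 0.25 uM final for 3 h, then FRET substrate for 2 h.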
Compound,Potency [1],Potency [2],Potency [3],Potency [4],Potency [5],Potency [6],Potency [7],Potency [8],Potency [9],Potency [10],Potency [11],Potency [12],Potency [13],Potency [14],Potency [15],Potency [16],Potency [17],Potency [18],Potency [19],Potency [20]
N#C/C(N)=C(/N)C#N,inactive,inactive,inactive,inactive,inactive,inactive,inactive,inactive,inactive,inactive,inactive,inactive,inactive,inactive,inactive,inactive,–,–,–,–
CC(C)COP(=O)(OCC(C)C)OCC(C)C,inactive,inactive,inactive,inactive,–,inactive,inactive,inactive,inactive,inactive,inactive,inactive,inactive,–,–,inactive,inactive,inactive,inactive,–
O=C(O)c1ccccc1C(=O)Nc1cccc2ccccc12,inactive,inactive,inactive,inactive,inactive,inactive,–,inactive,inactive,–,inactive,inactive,inactive,inactive,–,–,–,–,inactive,inactive
C1=CCC=C1,inactive,inactive,inactive,inactive,–,inactive,inactive,–,inactive,inactive,inactive,inactive,inactive,–,inactive,inactive,–,inactive,inactive,inactive
CCCOc1nn(C(=O)NS(=O)(=O)c2ccccc2C(=O)OC)c(=O)n1C,inactive,inactive,inactive,inactive,inactive,inactive,inactive,inactive,inactive,inactive,inactive,–,inactive,inactive,inactive,inactive,–,inactive,inactive,inactive
O=C(Nc1ccccc1)N(Cc1ccc(Cl)cc1)C1CCCC1,inactive,inactive,inactive,inactive,–,inactive,inactive,–,inactive,inactive,37.5 µM (active),inactive,–,inactive,inactive,inactive,inactive,–,inactive,–
C[C@H]1CC[C@@H]2[C@@H](C)[C@H]3[C@H](C[C@H]4[C@@H]5CC=C6CC(O[C@@H]7O[C@H](CO)[C@H](O)[C@H](O[C@@H]8O[C@H](CO)[C@@H](O)[C@H](O)[C@H]8O)[C@H]7O[C@H]7O[C@@H](C)[C@H](O)[C@@H](O)[C@H]7O)CC[C@]6(C)[C@H]5CC[C@]34C)N2C1 (stereo partly drawn),22.4 µM (active),10.1 µM (active),inactive,inactive,–,inactive,inactive,–,inactive,63.7 µM (active),inactive,inactive,inactive,inactive,inactive,–,–,inactive,inactive,inactive
CCS(=O)(=O)c1cccnc1S(=O)(=O)NC(=O)Nc1nc(OC)cc(OC)n1,inactive,inactive,inactive,inactive,inactive,inactive,inactive,inactive,inactive,inactive,inactive,inactive,inactive,–,inactive,inactive,–,–,inactive,inactive
